Shown are actives, neighbours in structure and some others; about 10% of the full set was active somewhere.
HEK293 tox – HEK 293 cell cytotoxicity. HEK 293 viability, ATP luminescence (CellTiter-Glo), 48-72 h. Potency, µM (series often up to 115 µM), for the others: top-dose activity change, negative = cytotoxicity, actives largely listed as inhibitors. hit rate 6.6% among 94,000. AID 1345083; further: on the % scale 0 is the no-effect control and ±100 the full control effect; nearly all actives have a fitted effect of over 60% in size
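HEK 293 cells at 250 cells/well were exposed to compounds by pintool transfer for 48 or 72 hr at 37 degree Celsius, 5% CO2. Viability was read as ATP-coupled luminescence with CellTiter-Glo after 10 min at room temperature.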
GPT2 inh – GPT2 alanine aminotransferase inhibition; Q8TD30; Recombinant GPT2, coupled pyruvate oxidase/HRP Amplex Red fluorescence; Potency, µM (doses to about 57.7 µM), for the others: top-dose activity change, negative = inhibition, most hits filed as inhibitors; hit rate 0.25% among 100,000; further: on the % scale 0 is the no-effect control and ±100 the full control effect; nearly all actives have a fitted effect of over 60% in size
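Inhibition is scored from Amplex Red fluorescence generated when pyruvate oxidase and HRP act on pyruvate released by GPT2. Reactions contain 10ng/uL enzyme, 250uM a-KG and 2mM L-alanine and run 30 min at room temperature.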
hNpr1 antagonist – blocks ANP-stimulated signaling of human Npr1 receptor | hit rate 1.6% among 76,000 | AID 1347048 | P16066 | Potency, µM (highest dose often 46.3 µM), without a hit: at the highest dose activity change, negative = inhibition, usual class: inhibitors | HEK293 hNpr1 GloSensor cGMP, ANP-stimulated luminescence; calls by dose curve; further: on the % scale 0 is the no-effect control and ±100 the full control effect; nearly all actives have a fitted effect of over 60% in size
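HEK293 cells stably expressing human Npr1 and cGMP GloSensor pGS-40F, loaded 2 h with 2% GloSensor reagent, given compound 30 min at room temperature. Luminescence read before and 20 min after 0.1 nM hNppA.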
FLuc inh-1 – Photinus pyralis luciferase inhibition; Potency, µM (titrated, usually from 115 µM), usual class: inhibitors; purified P. pyralis luciferase, luminescence, biochemical; P08659; hit rate 2.5% among 76,000; further: on the % scale 0 is the no-effect control and ±100 the full control effect; nearly all actives have a fitted effect of over 65% in size
Target sequence (P08659 whole entry, looked up): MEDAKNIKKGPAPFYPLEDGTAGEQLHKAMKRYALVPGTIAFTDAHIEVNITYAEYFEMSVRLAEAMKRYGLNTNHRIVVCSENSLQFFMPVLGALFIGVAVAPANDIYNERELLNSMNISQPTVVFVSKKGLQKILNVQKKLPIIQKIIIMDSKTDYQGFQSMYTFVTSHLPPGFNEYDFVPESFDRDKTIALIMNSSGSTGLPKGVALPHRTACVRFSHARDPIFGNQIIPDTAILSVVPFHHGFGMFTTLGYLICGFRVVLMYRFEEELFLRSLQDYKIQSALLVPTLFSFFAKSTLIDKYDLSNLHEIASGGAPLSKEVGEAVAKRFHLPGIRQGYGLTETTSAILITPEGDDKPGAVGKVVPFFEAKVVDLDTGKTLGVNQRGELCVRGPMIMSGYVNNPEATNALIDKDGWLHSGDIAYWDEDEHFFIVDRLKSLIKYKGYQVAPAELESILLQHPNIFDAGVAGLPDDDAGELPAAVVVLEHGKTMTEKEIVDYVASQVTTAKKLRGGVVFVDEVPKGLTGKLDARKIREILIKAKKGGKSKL
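Purified 10nM P. pyralis luciferase with 10uM D-luciferin and 10uM ATP in 50mM Tris acetate pH 7.5, 10mM Mg acetate, 0.01% Tween-20, 0.05% BSA. qHTS titration; luminescence read by CCD imager.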
3T3 cytotox – NIH 3T3 cell cytotoxicity; NIH 3T3 viability, CellTiter-Glo ATP luminescence, 48-72 h; Potency, µM (highest dose often 96.7 µM), without a hit: at the highest dose activity change, negative = cytotoxicity, most hits filed as inhibitors; hit rate 4.3% among 94,000; further: on the % scale 0 is the no-effect control and ±100 the full control effect; nearly all actives have a fitted effect of over 55% in size
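Cells were seeded at 400 per well, treated with pin-transferred compound, and kept 48 or 72 hr at 37 °C before CellTiter-Glo addition and luminescence imaging of cellular ATP.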
FLuc SDR -ATP – stabilizes firefly luciferase without ATP; shares compounds with FLuc inh-1; Purified FLuc-C-HiBiT, Nano-Glo HiBiT luminescence, no ATP; Potency, µM (highest dose often 32.7 µM), inactives show top-dose activation (signal gain), hits mostly activators; hit rate 7.8% among 1,300; AID 1963318; further: nearly all actives have a fitted effect of over 55% in size
FLuc SDR ATP – firefly luciferase binding stabilization, ATP added; AID 1963319; hit rate 8.7% among 1,300; shares compounds with FLuc inh-1; purified FLuc-C-HiBiT + ATP, HiBiT complementation luminescence; Potency, µM (series often up to 32.7 µM), without a hit: at the top dose activation (gain of signal), hits mostly activators;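 further: signal reports ligand binding via conformational change of the enzyme rather than luciferase catalysis; % of control where 0% means no effect; nearly all actives have a fitted effect of over 55% in size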
FLuc inh-2 – firefly luciferase enzyme inhibition; AID 1963320; hit rate 42% among 1,300; shares compounds with FLuc inh-1; Potency, µM (series often up to 32.7 µM), for the others: top-dose activity change, negative = inhibition, actives largely listed as inhibitors; purified FLuc-C-HiBiT enzyme, luciferin luminescence; further: on the % scale 0 is the no-effect control and ±100 the full control effect; nearly all actives have a fitted effect of over 70% in size
The depositor's hits bear a star; i = inactive; ? = inconclusive; / = no result shown; [ ] = another dose, or the depositor's remark. Unless noted, the call rests on the fitted dose curve; in most records, active means well fitted curve in the direction sought with a large enough effect; inconclusive means small, poorly fitted or top-dose-only effect, or another doubt; inactive means no such curve, though single readings can be large; an effect the other way counts as inactive or inconclusive. Potency means the concentration at half of the fitted maximal effect.

SMILES	HEK293 tox	GPT2 inh	hNpr1 antagonist	FLuc inh-1	3T3 cytotox	FLuc SDR -ATP	FLuc SDR ATP	FLuc inh-2
Clc1cccc(-c2nc3ccccc3s2)c1	/	/	/	/	/	18.8%	16.4%	8.81µM*
Cc1nnc(-c2cc(-c3cccc([S+](C)(=O)[O-])c3)ccn2)n1CCc1ccccc1	-25.9%[172 µM]	0.2%[88.5 µM]	0.0%[70.6 µM]	i	?	/	/	/
COc1ccc2c(c1)OCC(C(=O)NCc1nnnn1-c1ccccc1)C2 (centres undefined)	3.3%	0.9%	3.0%	i	-7.4%	/	/	/
C=CCNC(=O)[C@@H]1CCCN1[C@@H](C(=O)NC)C1CCCCC1	-14.9%[172 µM]	3.3%[88.5 µM]	0.9%[70.6 µM]	i	-14.9%[138 µM]	/	/	/
Cc1ccc(-c2cc(N)n(-c3ccc(C)cc3)n2)cc1	/	/	/	/	/	23.3%	13.9%	?
CNC(=O)[C@H]1C[C@H](Oc2ccccc2)CN1Cc1c[nH]c2ccc(OC)cc12	?	i	-4.1%	i	-22.4%	/	/	/
COc1ccccc1NC(=O)Nc1cccc(-c2ccc(N3CCOCC3)nn2)c1	?	3.9%	?	1.41µM*	?	?	?	3.13µM*
COc1ccc(-c2noc([C@@H](C)NC(C)=O)c2C(=O)O)cc1	-2.0%[172 µM]	i	2.9%[70.6 µM]	i	-1.2%[138 µM]	/	/	/
CN(C)c1ccc(CN2CCCC3(C2)C(=NC2CCCCC2)NC(=O)N3c2cccnc2)cc1 (centres undefined)	?	i	/	/	-16.0%	/	/	/
Cc1ccc(NC(=O)c2ncoc2-c2ccco2)cc1Cl	/	/	/	/	/	18.3%	13.7%	?
O=C(CCC1CCCC1)N1CCC(Cc2nc(C3CC3)n[nH]2)CC1	?	i	1.9%	i	-28.2%	/	/	/
Cc1ccc2c(c1)sc1nc(-c3cc4ccccc4oc3=O)cn12	/	/	/	/	/	28.6%	?	0.248µM*
COCc1nc(-c2ccc(OC3CN(C(=O)NCc4ccccc4)C3)cc2)no1	?	i	?	i	-27.8%	/	/	/
Cc1nn(-c2ccccc2)c2c1C(C1CC1)N(C1CCCN([S+](=O)([O-])c3c(C)noc3C)C1)C2=O (centres undefined)	-20.3%	/	/	/	-21.6%	/	/	/
O=C1Nc2ccc(C(=O)c3ccco3)cc2/C1=C/c1cc(Cl)c(O)c(Cl)c1	/	/	/	/	/	6.2%	4.1%	11.1µM*
CC(C)c1nc2c(c(-c3ccc(O)cc3)n1)CN(Cc1ccccc1)CC2	?	-7.6%	2.0%	i	-26.5%	11.0%	6.8%	-4.7%
O=C1N(C2CCOCC2)C[C@H]2CN(Cc3ccc(C(F)(F)F)cc3)CCN12	?	i	?	i	-22.5%[138 µM]	/	/	/
CC1(c2noc(-c3ccccn3)n2)CCN(C(=O)C2CCN(C(=O)c3ccc(=O)[nH]c3)CC2)CC1	-19.8%	i	15.1%	i	?	/	/	/
COCCOC1CCOC2(CCN(C(=O)NCCc3ccccc3)CC2)C1 (centres undefined)	?	2.2%	-2.3%	?	4.4%	/	/	/
CC(C)c1noc(-c2nc(-c3ccc4c(c3)OCO4)no2)n1	?	i	?	3.55µM*	-23.5%	15.7%	17.0%	7.85µM*
CC1CCN(C(=O)CN2C(=O)NC(c3ccccc3)C3=C2COC3=O)CC1 (centres undefined)	1.1%	1.8%	5.6%	i	i	/	/	/
COCCOCC1(CNCC2CC2)C[C@@H](O)[C@@H](O)C1 (some centres undefined)	?	-6.2%[88.5 µM]	2.6%[70.6 µM]	i	-3.6%[174 µM]	/	/	/
N#Cc1ccc(C(=O)Nc2ccccc2-c2nc3ccccc3s2)c(F)c1	/	/	/	/	/	14.3%	9.4%	2.2%
COc1ccccc1Nc1ccnc(N2CCC(NC(=O)c3ccccc3OC)CC2)n1	?	i	/	/	?	/	/	/
O=C(NCC1CCCCC1)c1ccc2nnc(C3CCOCC3)n2c1	0.9%	/	/	/	-9.6%	/	/	/
SMILES	HEK293 tox	GPT2 inh	hNpr1 antagonist	FLuc inh-1	3T3 cytotox	FLuc SDR -ATP	FLuc SDR ATP	FLuc inh-2
COc1ccc(-c2cc(N3CCCC(NC(=O)c4ccc5c(c4)OCO5)C3)n[nH]2)cc1 (centres undefined)	?	?	-20.3%	11.2µM*	?	24.0%	14.8%	?
Cc1nnc(-c2cc(N3CCN(c4ccccn4)CC3)ccn2)n1-c1ccccc1	?	-6.4%[88.5 µM]	-2.0%[70.6 µM]	i	?	/	/	/
CC(=O)N1CCNc2cc(Nc3cccc(N(C)C)c3)ncc2C1	?	-12.5%[88.5 µM]	-1.3%[70.6 µM]	2.82µM*	?	31.4%[49.3 µM]	?	16.1µM*
Nc1nn(-c2ccccc2)nc1C(=O)OCc1ccccc1	/	/	/	/	/	13.1%	10.1%	-12.9%
Cc1ccsc1C(=O)N1CCC2(CC1)N(c1ccccc1)C(=O)CS2(=O)=O	1.4%	i	1.3%	i	-1.0%	/	/	/
COc1ccc(-c2noc([C@@H]3C[C@@H](O)CN3Cc3cc4ccccc4o3)n2)cc1	-10.8%[172 µM]	-2.5%[88.5 µM]	?	5.01µM*	-9.5%[174 µM]	18.4%[49.3 µM]	?	16.1µM*
CC(C)(C)C(=O)N1C[C@H]2OC(=O)N(CCc3cccc(Cl)c3)[C@H]2C1	-0.8%	i	-1.3%	i	i	/	/	/
CCc1n[nH]c(CC2CCN(C(=O)Nc3ccc4c(c3)OCCO4)CC2)n1	2.6%	i	-28.1%	7.94µM*	i	21.3%	15.8%	?
O=[S+]([O-])(c1ccncc1)c1nnn2c1nc(NCc1ccc(F)cc1)c1ccccc12	1.5%	-18.0%	/	/	-23.8%	/	/	/
COc1ccc(C2Cn3nnc(C(=O)N4CCC(C(=O)NC5CCC(C)CC5)CC4)c3CO2)cc1 (centres undefined)	6.8%	-7.6%	-1.4%	i	i	/	/	/
Cc1cccc(C)c1Oc1ncccc1CNC(=O)CCN1CCCCO1	3.3%	i	4.4%	i	-2.3%	/	/	/
O=C(NC1CC1)[C@@H]1C[C@H](Oc2cccnc2)CN1S(=O)(=O)c1cccc(F)c1	i	i	-2.7%	i	-15.7%	/	/	/
CC(C)c1noc([C@@H]2C[C@@H](O)CN2Cc2cc3ccccc3o2)n1	-24.8%[172 µM]	-10.1%[88.5 µM]	-0.8%[70.6 µM]	i	-4.1%[174 µM]	/	/	/
COCCNC(=O)CNC(=O)c1cccc(-c2ccc(C(F)(F)F)cc2)c1	?	i	/	/	?	/	/	/
O=C(O)c1ccccc1-c1noc(-c2ccccc2F)n1	/	/	/	/	/	27.5%	?	?
Cc1ccc2nc(-c3ccc(NC(=O)COc4ccc(Cl)c(C)c4)cc3)sc2c1	/	/	/	/	/	15.5%	9.6%	-10.8%

Source: PubChem BioAssay (National Center for Advancing Translational Sciences (NCATS))
